According to ChEMBL document CHEMBL1961873, “Compounds: GSK PKIS; Assays: Nanosyn kinase panel” (2012):

Target: Macrophage-stimulating protein receptor (Homo sapiens) (UniProt Q04912)
Conditions: at 0.1 µM
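Also: reported values are the mean percent inhibition of RON.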

Sequence of Macrophage-stimulating protein receptor (Homo sapiens) (Q04912 25-304 limits assumed): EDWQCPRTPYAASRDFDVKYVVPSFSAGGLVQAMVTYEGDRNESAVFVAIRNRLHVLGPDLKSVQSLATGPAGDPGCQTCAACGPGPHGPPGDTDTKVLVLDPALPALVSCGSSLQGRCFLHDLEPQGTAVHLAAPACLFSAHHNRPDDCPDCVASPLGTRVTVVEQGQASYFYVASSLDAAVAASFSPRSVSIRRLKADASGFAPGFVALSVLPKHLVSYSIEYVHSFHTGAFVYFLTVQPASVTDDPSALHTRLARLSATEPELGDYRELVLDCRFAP
Sequence of Macrophage-stimulating protein receptor (Homo sapiens) (Q04912 310-1400 limits assumed): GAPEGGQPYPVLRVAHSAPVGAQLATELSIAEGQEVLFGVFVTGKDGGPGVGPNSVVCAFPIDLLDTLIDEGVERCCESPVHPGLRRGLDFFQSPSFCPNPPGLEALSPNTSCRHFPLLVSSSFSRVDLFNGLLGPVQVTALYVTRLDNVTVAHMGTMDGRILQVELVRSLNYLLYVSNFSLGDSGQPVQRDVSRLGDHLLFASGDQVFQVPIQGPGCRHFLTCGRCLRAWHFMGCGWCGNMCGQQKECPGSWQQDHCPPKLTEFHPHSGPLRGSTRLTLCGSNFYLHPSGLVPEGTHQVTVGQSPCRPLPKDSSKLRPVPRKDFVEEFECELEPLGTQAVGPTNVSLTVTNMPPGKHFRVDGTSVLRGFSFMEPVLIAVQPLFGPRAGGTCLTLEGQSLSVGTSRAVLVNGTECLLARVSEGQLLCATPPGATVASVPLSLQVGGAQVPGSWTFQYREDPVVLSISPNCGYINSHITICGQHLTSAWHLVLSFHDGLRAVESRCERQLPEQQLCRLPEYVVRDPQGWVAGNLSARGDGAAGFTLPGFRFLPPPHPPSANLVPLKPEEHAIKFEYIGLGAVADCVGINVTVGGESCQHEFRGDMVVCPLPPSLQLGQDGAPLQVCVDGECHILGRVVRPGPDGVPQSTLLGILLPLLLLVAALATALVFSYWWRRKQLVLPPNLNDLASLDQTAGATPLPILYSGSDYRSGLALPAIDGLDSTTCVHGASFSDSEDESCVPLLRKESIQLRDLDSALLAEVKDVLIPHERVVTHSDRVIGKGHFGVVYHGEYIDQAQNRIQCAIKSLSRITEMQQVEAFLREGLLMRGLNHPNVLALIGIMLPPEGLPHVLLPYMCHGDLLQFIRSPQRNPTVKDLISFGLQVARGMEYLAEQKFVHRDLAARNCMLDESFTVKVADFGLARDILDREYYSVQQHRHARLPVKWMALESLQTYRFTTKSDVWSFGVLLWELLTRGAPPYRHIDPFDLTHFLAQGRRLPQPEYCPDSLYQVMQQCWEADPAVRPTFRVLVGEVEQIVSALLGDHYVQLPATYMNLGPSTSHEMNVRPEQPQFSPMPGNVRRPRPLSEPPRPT

Compound | inhibition
Nc1ncnc2occ(-c3ccc(NC(=O)Nc4cc(C(F)(F)F)cc(C(F)(F)F)c4)cc3)c12 | -3.85%
CCn1c(-c2nonc2N)nc2c(N3CCCC3)nccc21 | 1.7%
CCn1c(-c2nonc2N)nc2cnc(Oc3cccc(NC(=O)c4ccc(OCCN5CCOCC5)cc4)c3)cc21 | 3.1%
COc1ccccc1Nc1ncc(-c2ccccc2)o1 | 6.08%
Cc1cccc(-c2n[nH]cc2-c2ccc3ncccc3n2)n1 | 3.7%
CC1=C(C(=O)Nc2ccc3[nH]ncc3c2)C(c2ccc(F)cc2)NC(=O)N1 (stereo unspecified) | 4.69%
CCCN1CCC=C(c2ccc(Nc3nc(Nc4ccccc4C(N)=O)c4cc[nH]c4n3)c(C)c2)C1 | 7.2%
CS(=O)(=O)Nc1ccc(N/C=C2\C(=O)Nc3ccccc32)cc1 | -3.2%
CCN1CCC(CC(=O)Nc2n[nH]c3nc(-c4cccs4)c(Br)cc23)CC1 | 0.5%
CS(=O)(=O)CCNCc1ccc(-c2ccc3ncnc(Nc4ccc(OCc5cccc(F)c5)c(C(F)(F)F)c4)c3c2)o1 | 3.73%
COc1ccc(-c2nn3ncccc3c2-c2ccnc(Nc3ccc(Cl)c(C(F)(F)F)c3)n2)cc1 | -1.78%
c1cnn2ncc(-c3ccnc(Nc4ccc5c(c4)OCCO5)n3)c2c1 | 4.39%
CCn1c(-c2nonc2N)nc2cncc(C(=O)N3CC[C@H](N)C3)c21 | 2.92%
NCc1ccc(-c2nc(-c3ccc(Cl)c(O)c3)c(-c3ccncc3)[nH]2)cc1 | -0.28%
COc1cc2ncn(-c3cc(OCc4ccccc4C(F)(F)F)c(C(N)=O)s3)c2cc1OC | 4.5%
COc1ccc(-c2ccncc2)cc1C(N)=O | 9.12%
